For ten compounds, AC50 and outcome results are on record in PubChem BioAssay (EPA / NIEHS).

Where “and” joins values, the source holds several entries; their conditions need not be identical. Identical values can stand only once. Results filed as inconclusive are left out. Calls of active or inactive are those of the source. How the source made its calls: active means hit-call score of the fitted dose curve at least 0.9, where 1 is the maximum; inconclusive means response in the unintended direction; inactive means score below 0.9.

Glucocorticoid receptor (Homo sapiens), sequence (P04150 whole entry, looked up): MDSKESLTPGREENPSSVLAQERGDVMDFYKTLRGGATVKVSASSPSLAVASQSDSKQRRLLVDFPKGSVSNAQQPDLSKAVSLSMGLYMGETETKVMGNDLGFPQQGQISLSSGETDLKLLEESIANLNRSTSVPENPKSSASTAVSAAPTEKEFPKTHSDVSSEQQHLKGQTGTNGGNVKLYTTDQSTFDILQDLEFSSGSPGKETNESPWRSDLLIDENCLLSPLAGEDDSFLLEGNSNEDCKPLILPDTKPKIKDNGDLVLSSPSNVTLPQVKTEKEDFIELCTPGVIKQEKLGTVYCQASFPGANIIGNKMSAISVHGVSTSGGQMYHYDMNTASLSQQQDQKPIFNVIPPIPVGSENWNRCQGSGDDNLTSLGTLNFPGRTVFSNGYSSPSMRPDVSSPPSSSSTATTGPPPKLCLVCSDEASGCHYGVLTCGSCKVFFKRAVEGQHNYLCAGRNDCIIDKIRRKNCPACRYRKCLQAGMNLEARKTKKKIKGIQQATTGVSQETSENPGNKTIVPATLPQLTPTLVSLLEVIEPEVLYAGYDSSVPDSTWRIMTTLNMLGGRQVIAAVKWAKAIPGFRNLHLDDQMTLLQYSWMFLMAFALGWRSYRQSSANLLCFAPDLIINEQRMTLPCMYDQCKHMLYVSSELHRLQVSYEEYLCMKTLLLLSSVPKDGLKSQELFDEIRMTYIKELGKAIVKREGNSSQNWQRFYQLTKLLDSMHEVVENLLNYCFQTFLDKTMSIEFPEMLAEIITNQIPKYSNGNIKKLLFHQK

This assay deals with Glucocorticoid receptor (Homo sapiens) (UniProt P04150). In words: NVS_NR_hGR: NovaScreen (NVS) Nuclear Receptor Binding Assay for human Glucocorticoid Receptor (GR) (AID 2283363). As for the experimental part:
NVS_NR_hGR is a biochemical, single-readout assay that uses extracted gene-proteins in a cell-free assay. Measurements were taken 16 hours after chemical dosing in a 96-well plate.NVS_NR_hGR is one of one assay component(s) measured or calculated from the NVS_NR_hGR assay. It is designed to make measurements of radioligand binding, a form of binding reporter, as detected with scintillation counting signals by Filter-based radiodetection technology.Data from the assay component NVS_NR_hGR was analyzed into 1 assay endpoint. This assay endpoint, NVS_NR_hGR, was analyzed in the positive analysis fitting direction relative to DMSO as the negative control and baseline of activity. Using a type of binding reporter, loss-of-signal activity can be used to understand changes in the binding as they relate to the gene NR3C1. Furthermore, this assay endpoint can be referred to as a primary readout, because the performed assay has only produced 1 assay endpoint. To generalize the intended target to other relatable targets, this assay endpoint is annotated to the nuclear receptor intended target family, where the subfamily is steroidal.
Binding assays used specific radioligands (tritiated, iodinated) with non-radioactive competitive displacement ligands in agonist or antagonist protocols (as indicated) and various reference compounds and inhibitors to titrate specific binding to receptors and transporters. Most enzyme assays (CYPs, kinases, phosphatases, proteases, HDACs) used recombinant protein and specific substrates (fluorescence mostly, some colorimetric and radioactive) and inhibitors, followed by a biochemical separation of substrate and product. All assays for the biochemical HTS were initially run in duplicate at a single concentration (10 uM for CYP450 assays and 25 uM for all others). […] Each assay was run with positive and negative controls, and concurrent controls on every plate. The follow-up (secondary) screen tested active chemical-pairs in concentration series, as well as a few additional assays not tested in the primary screen, some selected negative inactives, and several cases re-run in the concentration series for confirmatory purposes.
The AC50 is the midpoint of the concentration-response curve, whichever way the signal moves. For the compound `OCC(O)CO`, the AC50 is 4.96 µM (active).
As to `CCC(=O)O[C@H]1CC[C@H]2[C@@H]3CCC4=CC(=O)CC[C@]4(C)[C@H]3CC[C@]12C`, the AC50 was 2.45 µM (active) and 896 nM (active) and 841 nM (active).
Still for that read-out and setting: in the case of `C[C@]12CCC(=O)C=C1CC[C@@H]1[C@@H]2CC[C@@]2(C)[C@H]1CC[C@]2(C)O` it was 401 nM (active) and 201 nM (active) and 306 nM (active).
As to `CC(C)(c1ccccc1)c1ccc(O)cc1`, the AC50 was 5.28 µM (active) and 6.67 µM (active) and 16.2 µM (active).
For the compound `O=C(O)C(F)(F)C(F)(F)C(F)(F)C(F)(F)C(F)(F)C(F)(F)C(F)(F)C(F)(F)C(F)(F)F`, the result was inactive.
The same measure, in the same setting: in the case of `ClC1=C(Cl)[C@]2(Cl)[C@@H]3[C@@H]4C[C@@H]([C@H]5O[C@@H]45)[C@@H]3[C@@]1(Cl)C2(Cl)Cl` it was “inactive”.
For `CCCCCCCCCC[N+](C)(C)CCCCCCCCCC`, the AC50 was 5.53 µM (active).
For `Oc1ccc(C(c2ccc(O)cc2)(C(F)(F)F)C(F)(F)F)cc1`, the AC50 was 726 nM (active) [middle of 4 runs].
With `Oc1c(Cl)c(Cl)c(Cl)c(Cl)c1Cl`, the compound was called inactive.
Take `CCOC(=O)C(O)(c1ccc(Cl)cc1)c1ccc(Cl)cc1`: the call was inactive.
